Reference: PubChem BioAssay
Values without a mark were called inactive. The list shows a part of the results. Activity calls are given as the source filed them.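 Rule for the calls, unless noted: active = inhibition above a cutoff equal to the mean inhibition of all tested compounds plus 3 SD (cut at about 30% in these data); inactive = the rest.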

Tests used:
[1] = test system: Fam108b (Abhd17b) serine hydrolase [Mus musculus]; test: inhibition of Fam108b (Abhd17b) hydrolase – biochemical, fluorescence polarization, triplicate, counter-screen for RBBP9 inhibitor project, confirmation (AID 1978;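 active = inhibition above a limit from the primary screen, the mean over all compounds plus 3 SD, cut at about 19% in these data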;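 note: 0% = median of active Fam108b wells and 100% = catalytically dead S170A mutant; inhibitors free the probe so polarization falls as inhibition rises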); details: recombinant Fam108b, FP-Rh probe fluorescence polarization; at 9.51 µM; stronger effect = higher value
[2] = biological target: Bcl-2-like protein 1 (Homo sapiens) (UniProt Q07817); test: Bcl-xL BH3-peptide displacement, hit confirmation – biochemical, fluorescence polarization, counter-screen for MCL1 inhibitor project (AID 2166); details: GST-Bcl-xL / FITC-Bim BH3 peptide FP binding; at 10.9 µM; stronger effect = higher value
[3] = biological target: Induced myeloid leukemia cell differentiation protein Mcl-1 (Homo sapiens) (UniProt Q07820); test: MCL1-BIM peptide interaction disruptors – biochemical, fluorescence polarization, triplicate, confirmation (AID 2168;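 active = inhibition above the average of all tested compounds plus 3 SD, cut at about 40% in these data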;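 note: 0% = DMSO wells and 100% = unlabeled Bim-BH3 control peptide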); details: GST-MCL1 / FITC-Bim-BH3 fluorescence polarization; at 10.9 µM; stronger effect = higher value
[4] = biological target: Protein phosphatase methylesterase 1 (Homo sapiens) (UniProt Q9Y570); test: human PME-1 methylesterase inhibition confirmation – biochemical, fluorescence polarization, FP-Rh probe, triplicate (AID 2171;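 active = inhibition above the hit cutoff set in the earlier primary screen, cut at about 27% in these data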;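 note: 0% = enzyme with DMSO and 100% = wells lacking PME-1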); details: recombinant PME-1, FP-Rh probe fluorescence polarization; at 5.9 µM; stronger effect = higher value
[5] = biological target: (Lyso)-N-acylphosphatidylethanolamine lipase (Mus musculus) (UniProt Q8VD66); test: mouse ABHD4 hydrolase blockers, triplicate – biochemical, fluorescence polarization, confirmation (AID 720658;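 active = mean inhibition across replicates above the hit cutoff set in the primary screen, cut at about 30% in these data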;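 note: 0% = wild-type ABHD4 with DMSO and 100% = catalytically dead S159A mutant with DMSO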); details: purified mABHD4, FP-Rh probe fluorescence polarization; at 8.92 µM; stronger effect = higher value
[6] = biological target: Insulin-degrading enzyme (Homo sapiens) (UniProt P14735); test: cellular IDE Abeta-cleavage inhibition – fluorescence polarization, HEK cells, FAbetaB substrate, confirmation (AID 435028;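 active = mean inhibition across triplicate wells above the cutoff set by the earlier primary insulin-degrading enzyme screen, cut at about 16% in these data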;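 note: 0% = DMSO wells and 100% = 60 µM reference IDE inhibitor Ii1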); details: at 5.59 µM, stronger effect = higher value
[7] = HEK cell viability loss – luminescence, cytotoxicity control for IDE inhibitor project (AID 449730; in the data active = inhibition above about 22%;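 note: 0% = vehicle wells and 100% = reference cytotoxic drug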); details: HEK293 cytotoxicity, ATP luminescence; at 5.59 µM; stronger effect = higher value
[8] = biological target: Glutathione S-transferase omega-1 (Homo sapiens) (UniProt P78417); test: recombinant GSTO1 blockers, retest – biochemical, fluorescence polarization, triplicate, counter-screen for RBBP9 inhibitor project, confirmation (AID 2176;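 active = inhibition above the primary screen's cutoff, its mean inhibition plus 3 SD, cut at about 35% in these data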;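 note: loss of polarization as inhibitors block binding of rhodamine sulfonate ester activity probe; 0% = GSTO1 with DMSO and 100% = wells lacking GSTO1 enzyme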); details: recombinant GSTO1, probe fluorescence polarization; at 5.96 µM; stronger effect = higher value
[9] = biological target: Protein-arginine deiminase type-4 (Homo sapiens) (UniProt Q9UM07); test: protein arginine deiminase 4 blockade, retest – biochemical, fluorescence polarization, confirmation (AID 488796;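 active = mean inhibition across replicates above the hit cutoff set by the earlier primary screen, cut at about 15% in these data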;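 note: inhibitors block active-site labeling by the probe so polarization falls; 0% = PAD4 with probe and DMSO and 100% = probe without PAD4 enzyme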); details: recombinant PAD4, RCA probe fluorescence polarization; at 6.36 µM; stronger effect = higher value
[10] = biological target: Serine protease HTRA1 (Homo sapiens) (UniProt Q92743); test: confirming inhibition of human HTRA1 – biochemical, fluorescence polarization, confirmation (AID 540248;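 active = mean inhibition over three repeats above a set limit taken from the earlier primary screen, cut at about 37% in these data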;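 note: 0% = HTRA1 with DMSO and 100% = wells lacking HTRA1; inhibitors block probe binding so polarization drops and inhibition rises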); details: recombinant HTRA1, FP-rhodamine activity-based probe, at 5.96 µM, stronger effect = higher value
[11] = biological target: Nuclear receptor coactivator 3 (Homo sapiens) (UniProt Q9Y6Q9); test: NCOA3 GAL4-fusion reporter inhibition – cell-based, luminescence, quadruplicate, confirmation (AID 588792;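 active = mean inhibition over 43.08%, the solvent-only control mean plus 3 SD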;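 note: 0% = DMSO treated cells and 100% = gossypol at 36 µM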); details: HEK293 GAL4-SRC3 luciferase reporter, at 3.6 µM, stronger effect = higher value
[12] = test system: transactivating tegument protein VP16 (Human herpesvirus 1), Gal4-VP16 luciferase reporter; test: repression of VP16-driven luciferase reporter – cell-based, luminescence, high throughput, counter-screen for SRC3 inhibitor project (AID 588794; in the data active = inhibition above about 30%); details: mammalian cells, at 3.6 µM, stronger effect = higher value
[13] = biological target: Nuclear receptor coactivator 1 (Homo sapiens) (UniProt Q15788); test: NCOA1 GAL4-fusion reporter inhibition – cell-based, luminescence, quadruplicate, confirmation (AID 588820;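 active = mean inhibition above 46.68%, the untreated control wells mean plus 3 SD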;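 note: 0% = DMSO wells and 100% = gossypol 36 µM treated wells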); details: HEK293 GAL4-SRC1 luciferase reporter, at 3.6 µM, stronger effect = higher value
[14] = repression of VP16-driven luciferase reporter – cell-based, luminescence, high throughput, counter-screen for SRC1 inhibitor project (AID 588824; in the data active = inhibition above about 25%); details: cell-based VP16 transactivation luciferase luminescence; at 3.6 µM; stronger effect = higher value
[15] = BSA probe fluorescence interference – biochemical, TAMRA-labeled BSA, counter-screen for TCR-CD3 interaction inhibitor project (AID 652035; in the data active = inhibition above about 23%;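 note: 0% = buffer low control and 100% = reference high control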); details: TAMRA-labeled BSA probe fluorescence counterscreen; at 9.4 µM; stronger effect = higher value
[16] = test system: T-cell receptor (TCR)-CD3 interaction, human; test: blockers of TCR binding to CD3 – biochemical, fluorescence, TAMRA-labeled TCR probe, confirmation (AID 652036; in the data active = inhibition above about 19%); details: TAMRA-labeled TCR probe fluorescence binding assay; at 9.4 µM; stronger effect = higher value
[17] = biological target: Lytic switch protein BZLF1 (Epstein-Barr virus (strain B95-8)) (UniProt P03206); test: blockers of Zta-ZRE DNA complex – biochemical, fluorescence polarization, triplicate, confirmation (AID 2361;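 active = mean inhibition across triplicate runs above the hit threshold derived for the original primary screen, cut at about 33% in these data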;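 note: 0% = Zta with DMSO and 100% = wells lacking Zta protein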); details: Zta-ZRE DNA binding, at 11.1 µM, stronger effect = higher value
[18] = test system: Epstein-Barr virus nuclear antigen 1 (EBNA-1), Human herpesvirus 4; test: blockers of EBV EBNA-1 binding to DNA – biochemical, fluorescence polarization, counter-screen for ZTA inhibitor project (AID 2362; call rule not given here); details: EBNA-1 DNA binding, at 14.8 µM, stronger effect = higher value

Glutathione S-transferase omega-1 (Homo sapiens), sequence (P78417 whole entry, looked up): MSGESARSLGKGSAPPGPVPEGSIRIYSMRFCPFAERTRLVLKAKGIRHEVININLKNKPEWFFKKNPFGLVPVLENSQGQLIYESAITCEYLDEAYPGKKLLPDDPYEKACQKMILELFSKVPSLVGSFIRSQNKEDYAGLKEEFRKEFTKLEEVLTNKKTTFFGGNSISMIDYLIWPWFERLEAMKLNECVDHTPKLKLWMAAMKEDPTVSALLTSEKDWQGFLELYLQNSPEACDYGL
Bcl-2-like protein 1 (Homo sapiens), sequence (Q07817 whole entry, looked up): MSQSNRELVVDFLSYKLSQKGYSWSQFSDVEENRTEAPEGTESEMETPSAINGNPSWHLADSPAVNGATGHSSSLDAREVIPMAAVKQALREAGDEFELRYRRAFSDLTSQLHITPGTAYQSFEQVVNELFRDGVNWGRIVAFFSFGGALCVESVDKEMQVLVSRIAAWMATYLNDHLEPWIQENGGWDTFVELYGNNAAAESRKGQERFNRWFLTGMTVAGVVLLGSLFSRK
(Lyso)-N-acylphosphatidylethanolamine lipase (Mus musculus), sequence (Q8VD66 whole entry, looked up): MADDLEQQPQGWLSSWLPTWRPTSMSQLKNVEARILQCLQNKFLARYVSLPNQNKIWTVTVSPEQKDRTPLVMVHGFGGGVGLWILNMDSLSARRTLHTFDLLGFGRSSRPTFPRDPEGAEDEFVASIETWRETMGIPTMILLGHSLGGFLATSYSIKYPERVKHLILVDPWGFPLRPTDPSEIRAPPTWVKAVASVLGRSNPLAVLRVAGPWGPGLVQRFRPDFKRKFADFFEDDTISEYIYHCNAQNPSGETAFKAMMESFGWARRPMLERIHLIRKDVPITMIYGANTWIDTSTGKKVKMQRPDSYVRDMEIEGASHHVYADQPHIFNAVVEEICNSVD
Induced myeloid leukemia cell differentiation protein Mcl-1 (Homo sapiens), sequence (Q07820 whole entry, looked up): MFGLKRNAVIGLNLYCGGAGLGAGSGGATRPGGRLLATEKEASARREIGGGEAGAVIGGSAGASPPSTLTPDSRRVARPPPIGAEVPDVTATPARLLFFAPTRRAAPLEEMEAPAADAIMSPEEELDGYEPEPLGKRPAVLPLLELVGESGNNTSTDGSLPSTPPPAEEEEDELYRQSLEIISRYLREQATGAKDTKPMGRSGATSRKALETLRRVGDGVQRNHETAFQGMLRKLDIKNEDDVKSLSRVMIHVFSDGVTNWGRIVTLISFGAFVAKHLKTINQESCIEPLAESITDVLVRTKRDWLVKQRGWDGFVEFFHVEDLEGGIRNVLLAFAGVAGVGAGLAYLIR
Nuclear receptor coactivator 3 (Homo sapiens), sequence (Q9Y6Q9 whole entry, looked up, the tested form may be a part): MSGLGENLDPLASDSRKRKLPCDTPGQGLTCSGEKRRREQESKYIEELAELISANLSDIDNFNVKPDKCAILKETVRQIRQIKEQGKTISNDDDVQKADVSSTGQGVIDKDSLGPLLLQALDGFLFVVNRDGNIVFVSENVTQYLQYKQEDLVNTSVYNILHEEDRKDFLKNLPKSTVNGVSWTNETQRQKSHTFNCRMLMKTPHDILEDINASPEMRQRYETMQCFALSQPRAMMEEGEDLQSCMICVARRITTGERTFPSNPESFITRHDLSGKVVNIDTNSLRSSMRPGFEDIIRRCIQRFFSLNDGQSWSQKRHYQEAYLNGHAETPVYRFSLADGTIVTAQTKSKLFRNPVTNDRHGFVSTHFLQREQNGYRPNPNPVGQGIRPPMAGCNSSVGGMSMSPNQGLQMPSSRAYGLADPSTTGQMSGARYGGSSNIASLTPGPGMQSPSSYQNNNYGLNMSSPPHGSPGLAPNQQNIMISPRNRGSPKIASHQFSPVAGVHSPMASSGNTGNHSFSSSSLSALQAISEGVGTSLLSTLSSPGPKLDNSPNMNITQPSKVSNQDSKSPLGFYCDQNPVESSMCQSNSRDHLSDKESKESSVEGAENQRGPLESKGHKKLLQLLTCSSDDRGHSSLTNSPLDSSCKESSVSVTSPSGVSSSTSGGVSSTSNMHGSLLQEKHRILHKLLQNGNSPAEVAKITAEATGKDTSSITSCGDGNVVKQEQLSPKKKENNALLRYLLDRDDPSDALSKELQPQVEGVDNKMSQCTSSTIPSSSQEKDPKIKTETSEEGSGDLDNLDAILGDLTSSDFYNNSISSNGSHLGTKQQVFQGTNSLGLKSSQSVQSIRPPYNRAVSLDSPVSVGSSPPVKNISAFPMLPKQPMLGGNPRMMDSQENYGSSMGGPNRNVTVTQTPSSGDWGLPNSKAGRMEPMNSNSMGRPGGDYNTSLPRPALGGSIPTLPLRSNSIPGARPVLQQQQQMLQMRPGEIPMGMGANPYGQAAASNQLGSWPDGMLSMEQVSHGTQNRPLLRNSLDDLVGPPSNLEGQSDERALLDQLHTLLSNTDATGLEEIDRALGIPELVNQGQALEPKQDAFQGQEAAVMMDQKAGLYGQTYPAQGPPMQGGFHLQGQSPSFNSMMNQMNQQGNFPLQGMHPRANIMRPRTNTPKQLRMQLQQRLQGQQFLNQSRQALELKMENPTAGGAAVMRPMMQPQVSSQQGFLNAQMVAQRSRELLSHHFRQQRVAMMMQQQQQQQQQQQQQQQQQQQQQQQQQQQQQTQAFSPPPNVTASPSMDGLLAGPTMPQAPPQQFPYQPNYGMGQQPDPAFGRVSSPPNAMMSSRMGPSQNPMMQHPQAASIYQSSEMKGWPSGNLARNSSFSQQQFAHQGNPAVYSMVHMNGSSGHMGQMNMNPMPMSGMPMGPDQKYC
Nuclear receptor coactivator 1 (Homo sapiens), sequence (Q15788 whole entry, looked up, the tested form may be a part): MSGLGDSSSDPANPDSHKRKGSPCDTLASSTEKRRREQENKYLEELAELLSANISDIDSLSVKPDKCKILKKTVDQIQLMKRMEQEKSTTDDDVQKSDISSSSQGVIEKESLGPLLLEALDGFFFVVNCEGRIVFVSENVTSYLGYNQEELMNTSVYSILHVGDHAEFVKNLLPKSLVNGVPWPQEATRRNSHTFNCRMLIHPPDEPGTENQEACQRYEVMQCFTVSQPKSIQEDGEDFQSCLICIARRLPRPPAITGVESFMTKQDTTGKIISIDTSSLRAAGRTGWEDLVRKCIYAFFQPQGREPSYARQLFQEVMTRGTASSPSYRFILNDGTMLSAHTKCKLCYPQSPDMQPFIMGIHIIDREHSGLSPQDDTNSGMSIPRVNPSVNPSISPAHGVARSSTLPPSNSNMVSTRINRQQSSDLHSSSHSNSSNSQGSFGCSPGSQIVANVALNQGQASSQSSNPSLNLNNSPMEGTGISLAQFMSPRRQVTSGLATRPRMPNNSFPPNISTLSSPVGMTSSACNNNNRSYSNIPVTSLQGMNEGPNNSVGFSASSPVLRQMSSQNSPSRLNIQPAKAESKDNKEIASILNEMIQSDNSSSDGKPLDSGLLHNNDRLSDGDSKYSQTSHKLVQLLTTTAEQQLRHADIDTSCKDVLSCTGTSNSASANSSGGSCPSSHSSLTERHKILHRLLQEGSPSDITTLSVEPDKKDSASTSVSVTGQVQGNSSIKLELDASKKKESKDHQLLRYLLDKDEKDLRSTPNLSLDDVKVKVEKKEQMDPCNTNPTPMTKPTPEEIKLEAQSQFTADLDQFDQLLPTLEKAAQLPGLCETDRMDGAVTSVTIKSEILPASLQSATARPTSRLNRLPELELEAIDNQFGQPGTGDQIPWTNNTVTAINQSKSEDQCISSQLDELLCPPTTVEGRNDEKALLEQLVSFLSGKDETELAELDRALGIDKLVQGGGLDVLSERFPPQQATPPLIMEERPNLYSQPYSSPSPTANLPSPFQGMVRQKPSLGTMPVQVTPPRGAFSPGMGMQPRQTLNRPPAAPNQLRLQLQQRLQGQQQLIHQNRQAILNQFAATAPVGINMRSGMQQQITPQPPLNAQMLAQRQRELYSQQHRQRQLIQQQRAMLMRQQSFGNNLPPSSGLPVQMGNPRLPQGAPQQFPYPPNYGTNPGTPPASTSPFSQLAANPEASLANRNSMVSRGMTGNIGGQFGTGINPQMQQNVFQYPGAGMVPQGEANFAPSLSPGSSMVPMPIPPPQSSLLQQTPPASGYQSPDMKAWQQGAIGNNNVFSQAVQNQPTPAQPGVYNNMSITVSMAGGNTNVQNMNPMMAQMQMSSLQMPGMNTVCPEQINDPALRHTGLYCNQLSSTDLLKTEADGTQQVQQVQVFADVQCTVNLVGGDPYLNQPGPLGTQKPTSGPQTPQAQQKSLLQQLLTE
Insulin-degrading enzyme (Homo sapiens), sequence (P14735 whole entry, looked up): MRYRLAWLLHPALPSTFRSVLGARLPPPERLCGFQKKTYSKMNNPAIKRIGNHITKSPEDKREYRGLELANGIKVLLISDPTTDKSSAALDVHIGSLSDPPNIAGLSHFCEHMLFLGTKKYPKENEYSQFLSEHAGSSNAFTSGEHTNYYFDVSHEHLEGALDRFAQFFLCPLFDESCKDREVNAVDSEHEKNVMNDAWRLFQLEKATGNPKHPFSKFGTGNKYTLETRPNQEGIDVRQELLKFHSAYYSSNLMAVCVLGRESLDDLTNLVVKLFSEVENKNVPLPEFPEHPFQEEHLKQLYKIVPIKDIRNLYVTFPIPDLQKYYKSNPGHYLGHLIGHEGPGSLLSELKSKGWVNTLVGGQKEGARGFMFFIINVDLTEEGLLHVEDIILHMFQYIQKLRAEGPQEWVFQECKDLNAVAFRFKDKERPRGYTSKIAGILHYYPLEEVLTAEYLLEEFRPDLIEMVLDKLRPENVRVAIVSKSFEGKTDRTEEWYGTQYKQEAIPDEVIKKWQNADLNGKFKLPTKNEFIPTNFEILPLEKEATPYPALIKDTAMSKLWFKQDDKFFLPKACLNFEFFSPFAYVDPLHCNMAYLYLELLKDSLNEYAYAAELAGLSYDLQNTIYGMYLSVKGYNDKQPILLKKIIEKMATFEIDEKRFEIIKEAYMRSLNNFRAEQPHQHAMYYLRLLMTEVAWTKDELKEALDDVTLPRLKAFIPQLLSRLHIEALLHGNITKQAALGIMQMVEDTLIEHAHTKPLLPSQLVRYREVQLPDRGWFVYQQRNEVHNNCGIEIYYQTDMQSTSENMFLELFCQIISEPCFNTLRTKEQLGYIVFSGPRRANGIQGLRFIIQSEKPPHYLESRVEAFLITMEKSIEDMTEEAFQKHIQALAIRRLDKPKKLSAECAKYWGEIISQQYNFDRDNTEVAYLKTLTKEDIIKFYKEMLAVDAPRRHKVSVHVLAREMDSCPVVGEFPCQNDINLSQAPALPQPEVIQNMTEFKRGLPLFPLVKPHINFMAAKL

## Cc1[nH]n(C(N)=S)c(=O)c1N=Nc1ccc(Cl)cc1Cl
[1]
  inhibition: 22.4% (active)

## Cc1ccc(C(=O)NC(=S)Nc2ccc(N3CCOCC3)cc2)cc1
[2]
  inhibition: 8.63%
[3]
  inhibition: 8.72%

## COC/C=C/C1=CC2=CC(=O)C(C)(OC(=O)CCC(=O)OC)C(=O)C2=CO1 (configuration not stated)
[2]
  inhibition: 43.5% (active)
[3]
  inhibition: 59.1% (active)

## O=C(NNc1c2ccccc2nc2ccccc12)c1cc2ccccc2cc1O
[1]
  inhibition: 51.3% (active)
[4]
  inhibition: -6.46%
[5]
  inhibition: 41% (active)

## C=CCOc1cccc(C2C(C(=O)c3ccc(C)o3)=C(O)C(=O)N2c2nnc(C)s2)c1 (configuration not stated)
[2]
  inhibition: 70.1% (active)
[3]
  inhibition: 80.5% (active)
[6]
  inhibition: 6.36%
[7]
  inhibition: 5.97%

## O=C(COC(=O)c1ccccc1C(=O)N1CCN(c2ccccc2)CC1)NCc1ccccc1
[2]
  inhibition: 22.1%
[3]
  inhibition: 16.5%

## CCOC(=O)c1cc2n(c1N)-c1ccccc1C2=O
[2]
  inhibition: 91.1% (active)
[3]
  inhibition: 106% (active)

## COc1ccc(Cl)cc1NC(=O)CCS(=O)(=O)c1ccc(Br)cc1
[2]
  inhibition: 6.91%
[3]
  inhibition: 46.5% (active)

## COc1ccc(Nc2cc(Cl)ccc2C(=O)O)cn1
[2]
  inhibition: 38.7% (active)
[3]
  inhibition: 53.5% (active)

## COC(=O)c1sc(NC(=S)NC(=O)c2ccc(C)cc2)nc1C
[2]
  inhibition: 12.1%
[3]
  inhibition: 19.3%

## COc1ccc2[nH]c(C)c(CCN(Cc3cccs3)C(=S)Nc3ccccc3OC)c2c1
[2]
  inhibition: 14.6%
[3]
  inhibition: 12.4%

## COc1cc([C@H](Cc2ccccc2)NC(C)=O)oc(=O)c1
[2]
  inhibition: 37.8% (active)
[3]
  inhibition: 40.9% (active)

## O=c1[nH]c2ccccc2n2c(-c3ccccc3)nnc12
[2]
  inhibition: 36.7% (active)
[3]
  inhibition: 34.5%
[8]
  inhibition: 23.1%

## COC(=O)c1cc(OCC(=O)NC2CCCc3ccccc32)cc(C(=O)OC)c1 (configuration not stated)
[2]
  inhibition: 16.3%
[3]
  inhibition: 28.4%

## CCCN1CC=C2C(C#N)=C(N)C(C#N)(C#N)C(c3cc(OC)ccc3OC)C2C1 (configuration not stated)
[2]
  inhibition: 35.6% (active)
[3]
  inhibition: 35.4%

## CCCn1c(O)c(CN2CCCC(C)C2)c(C)c(C#N)c1=O (configuration not stated)
[2]
  inhibition: 36.2% (active)
[3]
  inhibition: 39.3%

## O=C(COC(=O)Cn1cnc2ccccc21)Nc1cccc2c1C(=O)c1ccccc1C2=O
[2]
  inhibition: 88.4% (active)
[3]
  inhibition: 73.3% (active)

## Cc1ccc(C(=O)O)cc1-c1ccc(/C=C2\SC(=O)N(CC(=O)Nc3ccc4c(c3)OCO4)C2=O)o1
[2]
  inhibition: 18.5%
[3]
  inhibition: 60.8% (active)

## Cc1nnc(NC(=O)/C=C/c2ccco2)s1
[2]
  inhibition: 11.6%
[3]
  inhibition: 16.8%

## CC(C)(C)OC(=O)NCCCC1=CC2=CC(=O)C(C)(OC(=O)c3ccco3)C(=O)C2=CO1 (configuration not stated)
[2]
  inhibition: 26.3%
[3]
  inhibition: 36.3%

## Cc1ccc(S(=O)(=O)C(C#N)c2nc3ccccc3nc2N2CCCC2)cc1C (configuration not stated)
[2]
  inhibition: 74.9% (active)
[3]
  inhibition: 82.8% (active)
[8]
  inhibition: 26.5%

## CN1c2ccc(C=O)c3c(C=O)ccc(c23)N(C)C1(C)C
[2]
  inhibition: 126% (active)
[3]
  inhibition: 151% (active)
[8]
  inhibition: 63.5% (active)
[9]
  inhibition: 18.5% (active)
[10]
  inhibition: 46.9% (active)
[11]
  inhibition: 27.9%
[12]
  inhibition: 9.96%
[13]
  inhibition: 13.7%
[14]
  inhibition: 16.3%
[15]
  inhibition: 15.3%
[16]
  inhibition: 10.7%
[5]
  inhibition: 20.4%

## O=C(O)c1ccccc1N=N/C(=N/Nc1cc(S(=O)(=O)O)ccc1O)c1ccccc1
[2]
  inhibition: 29.1%
[3]
  inhibition: 69.6% (active)

## CCCn1c(C2CCCN2c2nc(-c3ccc(C)cc3)cs2)nc2cc(Cl)c(N3CCCCC3)cc21 (configuration not stated)
[2]
  inhibition: 4.86%
[3]
  inhibition: 15.1%

## O=C1c2ccccc2C(=O)c2c1cccc2N1CCN(CCO)CC1
[2]
  inhibition: 43.9% (active)
[3]
  inhibition: 58.3% (active)

## Cn1c2ccccc2c(=O)c2c(=O)n(Cc3ccco3)c(COc3ccccc3)nc21
[2]
  inhibition: 38.4% (active)
[3]
  inhibition: 60.8% (active)

## Oc1ccc2ccccc2c1N=Nc1nccs1
[2]
  inhibition: -28.4%
[3]
  inhibition: -52.8%
[8]
  inhibition: 24.3%
[10]
  inhibition: 52.2% (active)
[11]
  inhibition: 45.8% (active)
[12]
  inhibition: 46.5% (active)
[13]
  inhibition: 29.6%
[14]
  inhibition: 55.1% (active)
[5]
  inhibition: 64.9% (active)

## Cc1ccc(C2Nc3cccc4cccc(c34)N2)cc1
[2]
  inhibition: 13.9%
[3]
  inhibition: 13.8%

## COC(=O)[C@H]1[C@H]2C[C@H]3c4[nH]c5ccccc5c4CCN3C[C@@H]2CC[C@@H]1O
[2]
  inhibition: 88.6% (active)
[3]
  inhibition: 112% (active)
[17]
  inhibition: 22.7%
[18]
  inhibition: -1.66%

## COC(=O)C[n+]1cccc2ccccc21
[2]
  inhibition: 142% (active)
[3]
  inhibition: 173% (active)

## O=C(C[n+]1cc(Br)cc2ccccc21)c1ccc(F)cc1
[2]
  inhibition: 23%
[3]
  inhibition: 22.2%

## CC/C(C)=N/Nc1nc2sc3c(c2c(=O)[nH]1)CC(C)(C)OC3
[2]
  inhibition: 34.7% (active)
[3]
  inhibition: 53.8% (active)
